From PubChem BioAssay AID1051 (The Scripps Research Institute Molecular Screening Center, 2008) come the findings set out here.

The whole screen tested about 99,000 compounds, of which about 340 (0.34%) were called active. Cut-off read from the data, not from the text of the source: active = TR-FRET ratio above about 2300; inactive = the rest. The entries come from a sample that favours actives as a whole.

This test is described as follows: TR-FRET detection interference compounds, primary screen, artefact control for PPARgamma SRC-1 recruitment agonists, biochemical, TR-FRET emission ratio (AID 1051). As to conditions: TR-FRET detection artefact counter-screen, at 8 µM, active compounds read high. On the technique in general: TR-FRET usually uses a lanthanide donor and a delayed reading to cut background.
For `O=C(c1ccc(OC2CCN(Cc3ccccn3)CC2)cc1)N1CCCCCC1`, the TR-FRET ratio is 1590 (inactive).
For the compound `Cc1nn(C)c(C)c1S(=O)(=O)N1CCC(CO)(Cc2ccc(Cl)cc2)CC1`, the TR-FRET ratio was 1980 (inactive).
For the compound `COc1ccc(NC(=S)N2CCCC(CO)C2)c(OC)c1` (configuration not stated), the TR-FRET ratio is 1690 (inactive).
Take `Cc1ccc(C(=O)NCC(=O)O)cc1S(=O)(=O)N1CCCCC1`: the TR-FRET ratio was 1790 (inactive).
On to `O=C(CCc1ccc(S(=O)(=O)N2CCOCC2)cc1)NN=C1CCCCCCC1`, for which the TR-FRET ratio is 1980 (inactive).
In the case of `CCN(CC)c1ccc(C(=O)c2cnc(/N=C/N(C)C)s2)cc1`, the TR-FRET ratio was 1790 (inactive).
For `Cn1c(N)c(C(=O)COC(=O)c2ccccc2NCc2ccco2)c(=O)n(C)c1=O`, the TR-FRET ratio was 1870 (inactive).
For the compound `COc1cccc(-n2nc(C(=O)N3CCN(Cc4ccccc4)CC3)c3ccccc3c2=O)c1`, the TR-FRET ratio was 1300 (inactive).
In the case of `CNc1nccc(-c2ccc(Cl)cc2)c1C#N` it was 1880 (inactive); in that of `O=S(=O)(c1ccc(-c2ccccc2)cc1)N1CCCC1`, 1580 (inactive); in that of `COc1ccc(OCC(=O)Nc2nnc(-c3ccco3)s2)cc1`, 2500 (active).
With `Cc1nc(N)c(Br)c(C)c1Br` the figure was 1890 (inactive).
With `Cc1cccc(NC(=O)c2sc(-c3ccccc3)nc2-c2ccc([N+](=O)[O-])cc2)c1` the figure was 1770 (inactive); with `COC(=O)c1ccc(NC(=S)Nc2cccc(C)n2)cc1`, 1830 (inactive); with `O=C(CCC1CCCN(Cc2ccc(O)c(Cl)c2)C1)NCc1ccccc1F` (configuration not stated), 1790 (inactive).
On to `CNc1[nH]ncc1[N+](=O)[O-]`, for which the TR-FRET ratio was 1620 (inactive).
For `CCn1c(=O)cc(SCC(=O)NCCC2=CCCCC2)c2ccccc21`, the TR-FRET ratio was 2120 (inactive).
As to `CC1CC(C)(C)NC(=S)N1CCC(=O)N1CCN(Cc2ccccc2)CC1` (configuration not stated), the TR-FRET ratio is 1810 (inactive).
With `COCCNC(=O)C(OC(=O)c1cccs1)c1ccc(F)cc1` (configuration not stated) the figure was 1860 (inactive).
Take `OCC1(CCc2ccccc2)CCN(Cc2ccc3nsnc3c2)CC1`: the TR-FRET ratio was 2510 (active).
Turning to `Cc1ccccc1CN(c1ccc(C(=O)NCC2CCCO2)cc1)S(C)(=O)=O` (configuration not stated), the TR-FRET ratio is 1760 (inactive).
In the case of `O=C(Nc1ccncc1)c1cc(-c2ccccn2)nc2ccc(Br)cc12` it was 1860 (inactive).
Take `CCN(C(=O)COc1cccnc1[N+](=O)[O-])C1CCS(=O)(=O)C1` (configuration not stated): the TR-FRET ratio is 1750 (inactive).
As for `CC(=O)N(CCCN(C)C)c1nc2ccc(C)cc2s1`, the TR-FRET ratio is 2080 (inactive).
For the compound `CN1CCN(CC#CCC2(O)c3ccccc3-c3ccccc32)CC1`, the TR-FRET ratio was 1610 (inactive).
`Cc1cccc(OCc2ccc(C(=O)Nc3ccc(F)cc3)cc2)c1`: the TR-FRET ratio was 1720 (inactive).
As to `Cc1cc(C)cc(C(=O)N(CCc2ccccc2)C2=CC3CCC(C2)N3C)c1` (configuration not stated), the TR-FRET ratio is 1720 (inactive).
For `O=C(COC(=O)c1cc(S(=O)(=O)N2CCCCC2)ccc1Cl)NCc1ccco1`, the TR-FRET ratio was 1930 (inactive).
`CSc1c(SCc2ccccc2)cnn(Cc2ccccc2)c1=O`: the TR-FRET ratio was 2320 (active).
In the case of `O=C(O)Cc1ccc(-c2ccccc2)cc1`, the TR-FRET ratio was 1790 (inactive).
In the case of `COc1ccc(-n2nnnc2SCC(=O)NCc2cccs2)cc1` it was 1830 (inactive).
On to `CCN(CCn1cccn1)C(=O)CC1C(=O)NCCN1Cc1cccc(OC)c1OC` (configuration not stated), for which the TR-FRET ratio was 1620 (inactive).
In the case of `CCOC(=O)c1sc(-c2cccc([N+](=O)[O-])c2)cc1N` it was 1540 (inactive).
With `Cc1cccc(-c2ncc(CN3CCC(CO)(CCCc4ccccc4)CC3)cn2)c1`, the TR-FRET ratio was 1880 (inactive).
In the case of `COc1ccc(OCCCC(=O)Nc2nnc(C3CCCO3)s2)cc1` (configuration not stated), the TR-FRET ratio was 1980 (inactive).
As to `CN(CCOc1ccc(Br)cc1)CC(=O)Nc1cccc(S(=O)(=O)NC2=NCCC2)c1`, the TR-FRET ratio was 1830 (inactive).
In the case of `CCc1ccc(CN(C)C(=O)CCc2nnc(-c3ccc(-c4ccccc4)cc3)o2)nc1` it was 1540 (inactive).
In the case of `COc1cc(C(=O)OCc2ccc([N+](=O)[O-])cc2)cc(OC)c1OC` it was 1470 (inactive); in that of `COC(=O)C(C)N=Cc1ccccc1` (configuration not stated), 1960 (inactive).
With `COc1ccc(/C=C(\C#N)C(=O)ONC2=NCCCCC2)cc1` the figure was 1820 (inactive); with `O=C(Nc1ccc(N2CCN(C(=O)c3cccs3)CC2)cc1)c1cccnc1Cl`, 1580 (inactive); with `Cc1cc(CNCc2c(C(=O)N(C)Cc3ccccc3)nc3ccccn23)nn1C`, 1760 (inactive).
For `CC1CCCCC1NC(=O)COC(=O)Cc1ccc(Br)cc1` (configuration not stated), the TR-FRET ratio was 1500 (inactive).
Turning to `Cc1ccc(C2NC(C(=O)O)CS2)cc1` (configuration not stated), the TR-FRET ratio was 1760 (inactive).
As for `CCOc1ccc(CCNC(=O)CSc2cc(=O)n(C)c3ccc(Cl)cc23)cc1OCC`, the TR-FRET ratio was 2230 (inactive).
On to `CN1CCN(S(=O)(=O)c2cccc(C(=O)N3CCc4ccccc43)c2)CC1`, for which the TR-FRET ratio is 1760 (inactive).
With `COC(=O)c1ccc(CN2CCN(CCCc3ccccc3)C(CCO)C2)cc1` (configuration not stated) the figure was 1770 (inactive); with `COc1ccc(N2CCN(CCCNC(=O)C3CCN(S(=O)(=O)N4CCOCC4)CC3)CC2)cc1`, 1660 (inactive); with `O=C(Nc1ccccc1)N1CCN(C(=O)Nc2ccccc2)CC1`, 1700 (inactive).
In the case of `CCN(CCCNC(=O)CSc1cc(=O)n(C)c2cc(Cl)ccc12)Cc1ccccc1` it was 3020 (active); in that of `CS/C(=C\[N+](=O)[O-])Nc1ccc(C)cc1`, 1980 (inactive); in that of `Cc1nc2ccccc2n1CC(=O)N/N=C/c1cccnc1`, 1750 (inactive).
For `CC(=O)N/N=C(\C)c1ccc(Br)cc1Br`, the TR-FRET ratio was 1740 (inactive).
In the case of `Cc1ccc(N2C(=O)C(NC(=O)c3c(F)cccc3F)(C(F)(F)F)C3=C2CC(C)(C)CC3=O)cc1` (configuration not stated) it was 1770 (inactive); in that of `CSc1ccc(CN2C(=O)NC3(CCCCCC3)C2=O)cc1`, 1630 (inactive).
Consider `O=C(NCCCNc1ccc([N+](=O)[O-])cc1Cl)c1ccccc1F`, for which the TR-FRET ratio is 1920 (inactive).
Consider `Cc1ccc(OC(=O)CCC(=O)Nc2ccc(Br)cc2)cc1`, for which the TR-FRET ratio was 1980 (inactive).
As to `CN(NC(=O)C1CC(=O)N(c2ccccc2)C1)C1=NS(=O)(=O)c2ccccc21` (configuration not stated), the TR-FRET ratio is 1810 (inactive).
`COc1ccc(S(=O)(=O)N(C)C)cc1NC(=O)CSc1ncccn1`: the TR-FRET ratio is 1990 (inactive).
Regarding `Cc1sc2nc(CC(N)=O)[nH]c(=O)c2c1-c1ccccc1`, the TR-FRET ratio is 1690 (inactive).
Turning to `CCOc1c(CNCc2ccc(C(=O)O)cc2)cccc1OC`, the TR-FRET ratio was 1910 (inactive).
On to `CC(OC(=O)c1ccc2ccccc2n1)C(=O)c1ccccc1` (configuration not stated), for which the TR-FRET ratio is 1760 (inactive).
In the case of `NC(=O)COC(=O)c1cc(S(=O)(=O)N2CCN(c3ccccc3)CC2)ccc1Cl`, the TR-FRET ratio was 1880 (inactive).
As to `Cc1ccc(-c2cn3cc([N+](=O)[O-])ccc3n2)cc1`, the TR-FRET ratio was 1970 (inactive).
On to `CC(CC(=O)O)CC(=O)NNC(=O)c1cccc(Br)c1` (configuration not stated), for which the TR-FRET ratio was 1850 (inactive).
On to `CCC1CO/C(=C(\C(=C(Cl)Cl)N2CCOCC2)[N+](=O)[O-])N1` (configuration not stated), for which the TR-FRET ratio is 1830 (inactive).
With `O=C(C1CC1)N1N=C2CCCCC2C1(O)C(F)(F)F` (configuration not stated) the figure was 1750 (inactive); with `COCC(C)NC(=O)CSc1nc2nn(-c3ccccc3)c(=O)c-2c2n1CCCCC2` (configuration not stated), 1600 (inactive).
Consider `CCC(CC)C(=O)N1CCN(c2cccc(C)c2C)CC1`, for which the TR-FRET ratio is 1600 (inactive).
Turning to `Cn1c(=O)cc(SCC(=O)N2CCCC2)c2cc(Cl)ccc21`, the TR-FRET ratio is 3640 (active).
With `CCCC(=O)OCC(=O)Nc1cc(Cl)ccc1[N+](=O)[O-]`, the TR-FRET ratio was 1580 (inactive).
With `C/C(N)=C(/C#N)C(=O)COC(=O)c1cc(-c2ccccc2)nc2ccc(Br)cc12` the figure was 1910 (inactive).
For `COc1ccc(Cc2nnc(NC(=O)Cc3cccs3)s2)cc1`, the TR-FRET ratio was 1780 (inactive).
Consider `N#Cc1c(NC(=O)C2CC(Cl)=CCC2C(=O)O)sc2c1CCCCC2` (configuration not stated), for which the TR-FRET ratio is 1990 (inactive).
Regarding `O=[N+]([O-])c1cc(S(=O)(=O)N2CCCC2)ccc1NN=C1CCCC1`, the TR-FRET ratio was 1910 (inactive).
In the case of `Cc1nc(N2CCC(C)CC2)c2c(C)c(C(=O)Nc3cc(F)ccc3C)sc2n1`, the TR-FRET ratio was 2400 (active).
Turning to `Cc1ccnc(NS(=O)(=O)c2ccc(NC(=O)c3ccc(S(=O)(=O)N(C)C)cc3)cc2)n1`, the TR-FRET ratio was 1700 (inactive).
With `CCc1cccc(C)c1NC(=O)COC(=O)Cc1ccsc1`, the TR-FRET ratio is 1600 (inactive).
`CCNc1ccc(C(=O)OCC(=O)N2c3ccccc3NC(=O)C2(C)C)cc1[N+](=O)[O-]`: the TR-FRET ratio was 1810 (inactive).
On to `CC(=O)N1c2ccccc2N(Cc2ccc([N+](=O)[O-])cc2)C(=O)C1(C)C`, for which the TR-FRET ratio is 1840 (inactive).
For the compound `C/C(N)=C(/C#N)C(=O)COC(=O)C1CCN(C(=O)c2ccc(Cl)cc2)CC1`, the TR-FRET ratio is 1880 (inactive).
In the case of `CCN(CC)S(=O)(=O)c1ccc(Cl)c(NC(=O)c2ccncc2)c1` it was 1750 (inactive).
In the case of `COc1cccc(NC(=O)c2ccc(S(=O)(=O)N(C)C)cc2)c1`, the TR-FRET ratio is 1680 (inactive).
Turning to `CS(=O)(=O)N(CC(=O)NC1CCCC1)Cc1ccc(F)cc1`, the TR-FRET ratio is 1700 (inactive).
Consider `CC(C)C(c1nnnn1C(C)(C)C)N1CCN(Cc2cccnc2)CC1` (configuration not stated), for which the TR-FRET ratio was 1760 (inactive).
For `CN1CCN(C(=O)N2c3ccccc3CCc3ccccc32)CC1`, the TR-FRET ratio is 1720 (inactive).
In the case of `CC(C)CNC(=O)C(=O)Nc1ccc(N(C)C)cc1` it was 1880 (inactive); in that of `Cc1ccc(-c2nc(-c3cccnc3)sc2CC(=O)Nc2ccc(C)c(Cl)c2)cc1`, 2930 (active); in that of `CCOCCCNC(=S)N1CCC(NC(=O)C2CCCCC2)CC1`, 1730 (inactive).
In the case of `Cc1ccc(S(=O)(=O)NCCC(=O)Nc2ccc(C)c(Cl)c2)cc1C`, the TR-FRET ratio was 1870 (inactive).
With `O=C(CC1C(=O)NCCN1Cc1ccc(-c2ccccc2)cc1)NCC1CCOCC1` (configuration not stated), the TR-FRET ratio is 1730 (inactive).
Turning to `CCOC(=O)c1c(C)[nH]c(=S)c(C#N)c1-c1ccccc1`, the TR-FRET ratio is 1630 (inactive).
Consider `O=C(CCN1C(=O)c2ccccc2C1=O)NNC(=O)c1ccc(Cl)cc1Cl`, for which the TR-FRET ratio was 2130 (inactive).
In the case of `O=C(O)Cc1sc(-c2ccccc2)nc1-c1cccs1`, the TR-FRET ratio is 2910 (active).
Consider `C=CCc1cccc2cc(C(=O)NC3CCCC3)c(=O)oc12`, for which the TR-FRET ratio is 1900 (inactive).
With `CC(C)N(C(=O)Cn1cc(SCC(=O)N2CCCC2)c2ccccc21)C(C)C`, the TR-FRET ratio is 1650 (inactive).
As to `Cn1cnnc1SCc1nnc(-c2ccccc2Br)o1`, the TR-FRET ratio was 1590 (inactive).
